Laboratory results reported in PubChem BioAssay AID1928 (Vanderbilt High Throughput Screening Facility, 2009).
The source made the active and inactive calls. No rule for the calls is given here.

target: Muscarinic acetylcholine receptor M5 (Homo sapiens) (UniProt P08912); test: hM5 positive allosteric modulation, ACh fold-shift, SAR follow-up, selectivity assay for M4 PAM project, cell-based, analogs, calcium (AID 1928); settings: hM5-expressing cells, ACh CRC fold-shift; series mostly up to 1 µM
Sequence (P08912 whole entry, looked up): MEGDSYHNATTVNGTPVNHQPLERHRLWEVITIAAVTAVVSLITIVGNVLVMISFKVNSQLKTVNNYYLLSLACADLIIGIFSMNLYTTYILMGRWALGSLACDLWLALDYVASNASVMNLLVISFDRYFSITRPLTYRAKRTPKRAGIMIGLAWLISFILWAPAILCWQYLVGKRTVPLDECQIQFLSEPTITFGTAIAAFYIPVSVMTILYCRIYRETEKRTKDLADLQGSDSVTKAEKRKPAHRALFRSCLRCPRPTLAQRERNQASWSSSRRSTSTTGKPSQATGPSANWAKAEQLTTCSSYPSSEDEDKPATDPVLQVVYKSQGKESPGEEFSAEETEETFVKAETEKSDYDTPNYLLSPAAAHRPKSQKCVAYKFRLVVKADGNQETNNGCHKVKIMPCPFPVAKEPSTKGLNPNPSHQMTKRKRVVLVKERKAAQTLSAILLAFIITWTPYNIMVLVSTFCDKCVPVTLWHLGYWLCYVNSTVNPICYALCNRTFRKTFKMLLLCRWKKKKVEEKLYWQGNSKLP

outcome, inactive:
Cc1cc(OCc2ccncc2)nc2sc(C(=O)NCc3cc(F)ccc3F)c(N)c12
Cc1cc(OCCN2CCOCC2)nc2sc(C(=O)NC(C)(C)C)c(N)c12
COc1ccc(CNC(=O)c2sc3nc(OCc4ccncc4)cc(C)c3c2N)cc1
Cc1cc(OCc2ccncc2)nc2sc(C(=O)NCc3cccc(F)c3F)c(N)c12
